# Screens: PubChem, National Center for Advancing Translational Sciences (NCATS)
# Rows were chosen to be rich in hits. Some 2.9% of all compounds tested hit in one or more screens of this group.
# SNCA expr inh: Primary qHTS assay for inhibitors of alpha-synuclein gene (SNCA) expression; Potency, µM (highest dose often 57.2 µM), for inactives: at the top dose activity change, negative = inhibition, actives largely listed as inhibitors; HEK-293 SNCA-luciferase knock-in, luminescence, 24 h; 140,000 compounds, 0.17% hits;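 also: potency is read from the fitted curve at half-maximal effect; plate controls were DMSO cells for no effect and cell-free wells for full effect; nearly all actives have a fitted effect of over 45% in size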
# KDM5B inh: Primary screen for KDM5B Histone Demethylases FDH-coupled qHTS; AID 1347165, 2019; KDM5B demethylase, FDH-coupled NADH fluorescence (FDH is formaldehyde dehydrogenase); 220,000 compounds, 2.6% hits; Potency, µM (titrated, usually from 57.7 µM), most hits filed as inhibitors; also: potency is read from the fitted curve at half-maximal effect; 0% is about no effect; nearly all actives have a fitted effect of over 70% in size
#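 Compound dilutions met 200 nM (final) KDM5BΔAP for 10 min at room temperature before substrate addition. The substrate mix held 12.5 µM H3K4me3 with cofactors 25 µM α-ketoglutarate and 50 µM Fe²⁺. NADH signal gain over 30 min defined activity.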
# IP6K1 inhibitor: Primary qHTS assay for small molecule inhibitors of Inositol hexaphosphate kinase 1 (IP6K1) | Inositol hexakisphosphate kinase 1 (Homo sapiens), Q92551 | IP6K1 kinase, ADP-Glo luminescence, 2 h; stronger effect = lower value | activity change, % (series mostly up to about 58 µM) | 140,000 compounds, 0.81% hits; in the data active = activity change below about -25%; also: % is scaled to controls: 0 for no effect and ±100 for the full control effect
#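 ADP-Glo luminescence measures ADP made by human IP6K1 during a 2 h RT reaction with ATP/IP6 (mix at 1.3 mM/130 uM); top library doses 57.5 and 19.1 uM final.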
# SNCA viab count: GF-AFC viability counterscreen for inhibitors of alpha-synuclein gene (SNCA) expression | HEK-293-SNCA-luc viability, GF-AFC fluorescence, 24 h | Potency, µM (titrated, usually from 57.1 µM), without a hit: at the highest dose activity change, negative = cytotoxicity, most hits filed as cytotoxic | 150,000 compounds, 0.12% hits;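 also: potency is read from the fitted curve at half-maximal effect; 0% = DMSO-treated cells and -100% = medium-only wells without cells; nearly all actives have a fitted effect of over 30% in size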
#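 Cytotoxicity counterscreen: after 24 h compound treatment of genome-edited SNCA-luciferase HEK-293 cells, live-cell protease substrate GF-AFC read by fluorescence after 30 min; activity scaled between DMSO (0%) and medium-only (-100%), curves Hill-fitted.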
# An asterisk follows results filed as active; i = inactive; ? = inconclusive; . = no result given; ! = a repeat was not active; [ ] = remark or other dose. Unless noted, calls follow the shape of the dose curve; as a rule, active = well fitted curve in the direction sought with a large enough effect; inconclusive = small, poorly fitted or top-dose-only effect, or another doubt; inactive = no such curve, though single readings can be large; an effect the other way counts as inactive or inconclusive.
SMILES,SNCA expr inh,KDM5B inh,IP6K1 inhibitor,SNCA viab count
O=C(Cc1ccccc1)N1CCCC2(C1)Nc1cccnc1NC2=NC1CCCC1 (centres undefined),20.8%,28.2µM*,2.6,-17.7%
CNCCN1C(=O)CC[C@H]2CN(C(=O)Cc3cccs3)CC[C@H]21,8.1%,i,12.6,6.5%
O=C1NCCCCCN(C(=O)Nc2ccccc2F)[C@H]2CCC[C@@H]12,8.6%,i,-13.7,5.2%
COCC(=O)Nc1ccc(-c2c(CC(C)C)nn(-c3ccccc3)c2OC(C)=O)cc1,0.8%,i,-1.5,-4.0%
COc1ccc(-c2cc3c(=O)n(CCNC(=O)c4ccccc4C)ccn3n2)cc1,63.3%,20µM*,-3.0,-24.7%
Cc1ccc(-c2ccc3nnc(CNC(=O)c4cnccn4)n3n2)cc1,-1.5%,12.6µM*,12.7,8.4%
CCNc1ncc2nc(-c3cn(C)c4ccccc34)c(=O)n(C[C@H]3CCCO3)c2n1,4.0%,.,.,?
O=C(c1ccccc1Cl)N1CCCN(c2ccc3nnc(-c4ccccc4)n3n2)CC1,.,.,6.8,.
O=C1CCN(CC(O)C(F)(F)F)c2ccsc2CN1Cc1ccccc1 (centres undefined),.,.,-7.0,.
COc1ccc(-c2ccc3c(c2)C(=O)N2CC[C@H](NC(=O)C4CCCC4)[C@H]2C(=O)N3)c(OC)c1,-15.7%,31.6µM*,4.7,-0.6%
O=C(Nc1ccc(Cl)cc1)N1Cc2[nH]cnc2C[C@H]1c1nc(-c2ccc(F)c(Cl)c2)no1,1.9%,i,-11.9,?
CC(Cc1cccnc1)Nc1cc(-c2ccccc2F)nc2ccnn12 (centres undefined),-4.6%,28.2µM*,-14.8,-4.0%
Cn1c(C(=O)N2CCN(c3ccccn3)CC2)nc2nc(-c3ccccc3)c(Cl)cc21,?,35.5µM*,4.2,?
Cc1ccc2[nH]c(=O)c(CCC(=O)N3CCCCC3)cc2c1,176.7%,28.2µM*,9.8,5.4%
O=C(NCC1CC1)c1noc(-c2ccccc2F)n1,0.7%,20µM*,4.7,-1.4%
O=C(NCc1nnnn1-c1ccccc1)C1NCCc2[nH]cnc21 (centres undefined),8.4%,i,31.3,5.0%
CCOc1ccc(-c2c(C)nn3c(C)c(C(=O)NCCN(C)C)cnc23)cc1OCC,-4.1%,i,-13.2,-8.9%
COc1cccc([S+](=O)([O-])N2CCn3cc(C(=O)NCc4ccc(Cl)nc4)nc3C2)c1,3.7%,i,0.0,1.0%
CC(NC(=O)CSc1nnc(COc2ccccc2Cl)n1C)c1ccc2ccccc2c1 (centres undefined),.,i,.,.
O=c1cc(-c2cccnc2)oc2c(-c3ccc(O)c(F)c3)nccc12,31.1%[87.6 µM],i,-13.8,-0.4%[87.6 µM]
O=C(c1cc(-c2ccc(F)cc2)c2nncn2n1)N1CCOCC1,12.6%[87.6 µM],.,13.4,-4.8%[87.6 µM]
CNCCN1C(=O)CC[C@H]2CN(C(=O)c3ccnc(NC)c3)CC[C@H]21,21.2%,25.1µM*,5.4,-2.4%
NC(=O)c1ccc(NC(=O)c2cc3n(n2)CC(c2ccc(Br)cc2)OC3)cc1 (centres undefined),-8.3%,25.1µM*,-0.1,1.6%
CC(C)CNC(=O)c1ccc(-c2nnc3ccc(NC(=O)C4CC4)cn23)cc1,?,14.1µM*,-11.6,-2.5%
Cc1oc(-c2ccc3ccccc3c2)nc1CN1CCNC(=O)C1,140.4%,28.2µM*,-16.2,25.5%
SMILES,SNCA expr inh,KDM5B inh,IP6K1 inhibitor,SNCA viab count
CC(C)(C)c1nc(C(=O)NCc2ccc(F)cc2)n2ccccc12,4.4%,89.1µM*,0.5,0.1%
CC(C)(C)c1ccc(C(=O)Nc2cccc(C(=O)N3CCOCC3)c2)cc1,.,i,.,.
COCC1CN(Cc2cc(Br)ccc2OC)CC12CCNCC2 (centres undefined),-19.1%,?,1.9,-19.7%
Cn1cncc1CNC(=O)c1cc(-c2ccc(F)cc2)cc2ncn(C)c12,-4.7%[87.6 µM],28.2µM*,-5.3,5.4%[87.6 µM]
O=C1Nc2ccc(-c3ccc4c(c3)OCO4)cc2C(=O)N2CC[C@H](NC(=O)N3CCOCC3)[C@@H]12,10.1%,i,-7.6,3.0%
CN(C)C(=O)c1nc(C(C)(C)C)c2ccccn12,-16.5%[87.6 µM],112µM*,-7.4,5.4%[87.6 µM]
Cc1nnc([C@@H]2CC(F)(F)CN2C(=O)c2ccoc2C)o1,9.3%,i,8.3,4.8%
Cc1ccc2c(CNCCc3ccc(Cl)cc3)c(C(=O)O)n(Cc3ccc(F)cc3)c2c1,-7.6%,i,3.7,4.3%
N#Cc1ccc(CN2CCCCCCNC(=O)[C@@H]3C[C@@H](C(=O)NCCc4cnc[nH]4)C[C@@H]32)cc1,-9.8%,20µM*,-0.2,0.4%
Cc1ccccc1N1Cc2c(NC3CC3)ncnc2N(C)CC1=O,5.4%[87.6 µM],i,-7.1,-0.1%[87.6 µM]
Cc1cc(S(=O)(=O)c2ccc([N+](=O)[O-])cn2)ccc1Br,.,i,.,.
CN(C)CCNC(=O)c1nc2nc(-c3ccccc3)c(-c3ccccc3O)cc2n1C,33.5%[87.6 µM],?,-0.5,-1.9%[87.6 µM]
CCc1noc(-c2cccn3c(CNC(=O)c4cc5ccccc5[nH]4)nnc23)n1,66.1%,?,16.6,-7.0%
O=C(O)CSCC(=O)N[C@H]1C[C@H]2C(=O)Nc3ccc(-c4cccs4)cc3C(=O)N2C1,-21.0%,28.2µM*,1.1,5.1%
COc1ccc(OC)c(S(=O)(=O)N[C@H]2CO[C@H]3[C@@H]2OC[C@H]3OC(=O)Nc2ccc(Oc3ccccc3)cc2)c1,-22.6%,i,10.9,-13.0%
COc1ccc(-c2cccc(CCOc3cnc4c(ccn4CC(=O)O)c3)c2)c(F)c1,12.1%[87.6 µM],?,-6.9,-0.6%[87.6 µM]
COc1ccc(C(=O)N2CCC[C@H]2c2nc(-c3ccc(OC)c(OC)c3)no2)c(C)c1,19.8%,28.2µM*,3.9,-16.1%
CCCn1cc(-c2ccnc(NCc3cccc(C)c3)n2)c(C)n1,-3.7%,28.2µM*,0.2,3.0%
CCc1ccc(CNC(=O)C2CCN(C(=O)N3CC(CC)Oc4ccc(C)cc43)CC2)cc1 (centres undefined),?,i,4.0,?
Cc1cccc(-c2noc(-c3ccc(NCc4ccco4)c([N+](=O)[O-])c3)n2)c1,27.3%,i,-0.3,-10.8%
N#Cc1cccc(-c2cn3c(n2)N(C(=O)Cc2cccs2)CCC3)c1,-20.6%,25.1µM*,11.4,3.3%
CN1CC(=O)N(C2CCCNCC2)Cc2c1ncnc2N1CCN(c2ccccn2)CC1 (centres undefined),0.5%,79.4µM*,1.0,-6.4%
